iPSC survival up: enhancers of human iPSC single-cell survival | hiPSC single-cell survival, ATPlite luminescence; 100% = ROCK inhibitor wells, 0% = DMSO | survival enhancement, % at 20 µM | hit rate 0.044% among 360,000; in the data active = survival enhancement above about 18%;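 note: cells exposed to compounds for 16 hours before the ATP read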
CF NFkB inh: cystic fibrosis NF-kB activation inhibition | KKLEB NF-kB-GFP reporter, PAF-induced, GFP fluorescence overnight | inhibition, % at 5 µM | hit rate 0.86% among 360,000;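 active = at least 50% inhibition at 5 µM, scaled per plate between neutral and stimulator controls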;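 note: PAF is a Pseudomonas aeruginosa culture filtrate used as stimulus; plate controls were PAF-stimulated DMSO wells for no effect and unstimulated DMSO wells for full effect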
LGR2 antag: blocks bursicon-induced cAMP signaling via Drosophila LGR2; HEK293 LGR2, CRE-luciferase, bursicon-stimulated, 4 h; inhibition, % at 9.99 µM; hit rate 0.35% among 380,000;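 active = drop in luminescence signal, shown as inhibition above about 50% in the replicate tests, limit read from the data, passing the limit was not always enough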;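 note: agonist challenge used bursicon conditioned medium at about half maximal strength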
HIF-2a inh: HIF-2a inhibition; hit rate 0.72% among 360,000; inhibition, % at 18.8 µM; 786-0 RCC cells HIF-2a reporter, luciferase luminescence, overnight; AID 624352;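 active = inhibition of the luminescence signal of 40% or more relative to plate controls, in a single-dose primary screen at 18.75 µM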
KKLEB cytotox: CF airway cell cytotoxicity counter-screen | KKLEB CF airway cells viability, ATPlite luminescence, overnight; hits give low values; cells stimulated with P. aeruginosa culture filtrate | activity change (cytotoxicity), % at 5 µM | hit rate 0.36% among 360,000;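 active = corrected activity change at or below -50% at 5 µM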
TWEAK-Fn14 inh: TWEAK-Fn14 signaling inhibition. TWEAK-stimulated Fn14 reporter cells, luciferase luminescence, 8 h. inhibition, % at 10 µM. hit rate 2% among 360,000; in the data active = inhibition above about 50%
Active calls of the source: *; nt = not tested or not shown. This is a sample that favours compounds with a hit; in the whole collection about 2.3% have one here.

SMILES	iPSC survival up	CF NFkB inh	LGR2 antag	HIF-2a inh	KKLEB cytotox	TWEAK-Fn14 inh
CCOC(=O)[C@]12Cc3cc(Cl)ccc3[C@H]1N(Cc1ccccc1)C(=O)c1ccccc12	-3	17	32	20	6	17
O=c1[nH]c2ccccc2n1C1CCN(C(c2cccc3ccccc23)c2nnnn2-c2ccc3c(c2)OCCO3)CC1 (configuration not stated)	6	84*	8	-19	-85*	46
COc1ccc(-c2ccc([C@H]3[C@H](CO)N4CCCCN(C(=O)Cc5ccccc5)C[C@@H]34)cc2)cc1	nt	nt	8	nt	nt	nt
C[C@H](CO)N1C[C@H](C)[C@H](CN(C)C(=O)Oc2ccccc2)OCc2ccccc2-c2c(n(C)c3ccccc23)C1=O	nt	nt	3	nt	nt	nt
COc1cc(/C=C/c2nc3ccccc3c(=O)n2-c2ccc(O)cc2)ccc1O	0	-40	16	7	-7	54*
CC=Cc1ccc2n(c1=O)C[C@H]1[C@H](CO)[C@@H](C(=O)OC)[C@@H]2N1C(=O)CC1CC1 (mixture of isomers)	nt	nt	-6	nt	nt	nt
O=C(Nc1ccccc1)c1cccn(Cc2ccccc2)c1=O	-2	-17	-101	-239	3	8
COc1ccc(C(CC(=O)N2CCC3(CC2)OCCO3)NS(=O)(=O)c2ccc(OC)cc2)cc1 (configuration not stated)	0	-2	nt	12	2	5
O=C(Cc1ccccn1)N1CCCCN2[C@@H](CO)[C@@H](c3ccc(Br)cc3)[C@@H]2C1	nt	nt	-32	nt	nt	nt
O=C(/C=C/c1ccc2c(c1)OCO2)c1c(O)n(CCC2=CCCCC2)c(=O)[nH]c1=O	-1	-22	nt	19	-3	51*
Cc1nc2ncnn2c(C)c1CCC(=O)N1CCC2(CC1)OCCO2	2	5	nt	7	8	-8
Cc1ccccc1-c1ccc([C@@H]2[C@H]3CN(C(=O)Cc4ccccn4)CCCCN3[C@H]2CO)cc1	nt	nt	5	nt	nt	nt
O=C(Cc1ccccn1)N1CCCCN2[C@H](C1)[C@@H](c1ccc(-c3ccccc3F)cc1)[C@@H]2CO	nt	nt	-8	nt	nt	nt
CSCCC(c1nnnn1Cc1ccccc1)N1CCC(n2c(=O)[nH]c3ccccc32)CC1 (configuration not stated)	5	87*	15	-17	-104*	36
O=C1NCN(c2ccccc2)C12CCN(C(CCc1ccccc1)c1nnnn1Cc1ccccc1)CC2 (configuration not stated)	-1	23	46	-45	-39	42
O=c1[nH]c2ccccc2n1C1CCN(C(CCc2ccccc2)c2nnnn2C2CCCCC2)CC1 (configuration not stated)	0	86*	94*	-84	-69*	69*
CN1CCN(c2cccc3c2C(=O)c2ccccc2C3=O)CC1	-2	-10	-45	7	1	55*
O=C(Cc1ccccn1)N1CCCCN2[C@@H](CO)[C@H](c3ccc(C#Cc4ccccc4)cc3)[C@@H]2C1	nt	nt	-1	nt	nt	nt
O=C1CNC[C@@H]2[C@H](c3ccc(Br)cc3)[C@@H](CO)N12	nt	nt	3	nt	nt	nt
COC(=O)c1ccc(NC(=O)CSc2nc3ccc(N4C(=O)C5C6C=CC(C6)C5C4=O)cc3s2)cc1 (configuration not stated)	0	-7	104*	-93	-1	91*
O=C(O)Cn1cc(/C=C2\C(=O)NC(=O)N(c3ccc(Cl)cc3)C2=O)c2ccccc21	0	-3	0	22	-7	-3
CCN1[C@@H]2Cn3c(ccc(-c4cccc(C(=O)N(C)C)c4)c3=O)[C@H]1[C@@H](C(=O)OC)[C@@H]2CO	nt	nt	-2	nt	nt	nt
O=C(Cc1ccccc1)N1CCCCN2[C@H](CO)[C@H](c3ccc(C#CC4(O)CCCC4)cc3)[C@@H]2C1	nt	nt	-1	nt	nt	nt
Cc1cccc(S(=O)(=O)N2[C@@H]3c4ccc(-c5ccccc5)c(=O)n4C[C@H]2[C@H](CO)[C@H]3C(=O)O)c1	nt	nt	-1	nt	nt	nt
O=C(Cc1ccccn1)N1CCCCN2[C@H](CO)[C@@H](c3ccc(-c4ccc(F)cc4)cc3)[C@H]2C1	nt	nt	3	nt	nt	nt
SMILES	iPSC survival up	CF NFkB inh	LGR2 antag	HIF-2a inh	KKLEB cytotox	TWEAK-Fn14 inh
C=Cc1cc(OC)c2c(c1)c(=O)oc1c2cc(OC)c2c(O)ccc(C3OC(C)C(O)C(C)(O)C3O)c21 (configuration not stated)	-4	79*	nt	52*	-25	91*
NC(N)=N/N=C/c1ccc(N(c2ccccc2)c2ccccc2)cc1	-1	-5	52*	95*	0	12
COc1ccc(-n2nnnc2C(c2cc3ccccc3o2)N2CCC(n3c(=O)[nH]c4ccccc43)CC2)cc1 (configuration not stated)	-1	11	76*	-5	-15	103*
CC1=C2C(=O)C3C(CC=C4CC(O)CCC43C)C2CCC12OC1CC(C)CNC1C2C (configuration not stated)	-1	-5	-4	0	-3	97*
COc1ccc(S(=O)(=O)NC(CC(=O)N2CCC3(CC2)OCCO3)c2ccco2)cc1 (configuration not stated)	2	-7	nt	7	6	90*
Cc1cccc(C)c1-n1nnnc1C(c1cccc2ccccc12)N1CCC(n2c(=O)[nH]c3ccccc32)CC1 (configuration not stated)	3	26	16	-10	-8	14
O=C(O)[C@@H]1[C@@H](CO)[C@@H]2Cn3c(ccc(C4=CCCC4)c3=O)[C@H]1N2C(=O)Cc1ccccn1	nt	nt	-16	nt	nt	nt
C/C(=C\c1ccc(N(C)C)cc1)[N+](=O)[O-]	1	-5	96*	93*	-33	46
COc1ccc(CCNCc2sccc2C)cc1OC	-1	-12	17	11	7	77*
O=C(Nc1ccncc1)c1cccn(Cc2ccccc2)c1=O	0	8	-16	5	-3	50*
COc1ccc(/C=N\N=C(N)N)cc1	-1	-3	29	7	14	13
Cc1cccc(S(=O)(=O)N2[C@@H]3Cn4c(ccc(-c5ccncc5)c4=O)[C@H]2[C@@H](C(=O)O)[C@@H]3CO)c1	nt	nt	1	nt	nt	nt
CSCCC(c1nnnn1-c1c(C)cccc1C)N1CCC(n2c(=O)[nH]c3ccccc32)CC1 (configuration not stated)	0	37	93*	-5	-26	38
CCN(CC)C(=O)Cn1cc(/C=C2\C(=O)NC(=O)N(c3ccccc3F)C2=O)c2ccccc21	0	-33	13	44*	-4	66*
COCCCn1c(-c2ccc(OC)cc2)cc(C(=O)NC2CCCCCCC2)c1C	-2	20	22	21	-6	64*
O=C(Cc1ccncc1)N1CCCCN2[C@H](C1)[C@@H](c1ccc(C#CC3(O)CCCC3)cc1)[C@@H]2CO	nt	nt	-6	nt	nt	nt
